Common to all, as to experiment: NCI-60 one-dose screen, 48 h (100 = growth as untreated, 0 = no growth, -100 = all killed)
What all share (details): 10 µM

Experiment [1] has as its system SK-MEL-2 melanoma.
The subject of experiment [2] is SN12C renal.
Experiment [3] has as its system TK-10 renal.
Experiment [4] deals with ACHN renal.
Experiment [5] concerns A498 renal.
Experiment [6] deals with CCRF-CEM leukemia.
In experiment [7] the test system is MOLT-4 leukemia.
Experiment [8] has as its system RPMI-8226 leukemia.
The test system of experiment [9] is OVCAR-8 ovarian.
Experiment [10] has as its system OVCAR-5 ovarian.
Experiment [11] concerns OVCAR-4 ovarian.
Experiment [12] deals with SK-OV-3 ovarian.
The subject of experiment [13] is OVCAR-3 ovarian.
Experiment [14] concerns HS 578T breast.
In experiment [15] the test system is NCI/ADR-RES ovarian.
Experiment [16] has as its system UO-31 renal.
In experiment [17] the test system is SR leukemia.
Experiment [18] relates to IGROV1 ovarian.
The subject of experiment [19] is CAKI-1 renal.
Experiment [20] concerns EKVX NSCLC.

Drawing on PubChem BioAssay (NCI), this text covers growth for 16 compounds.

SMILES strings stand for the structures. About 83,000 compounds went through this panel and 20% of them were active in at least one assay; those are over-represented in the sample as a whole.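 Single-dose data. Exposure time 48 hours. Values below 10 considered active.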 Unmarked numbers belong to inactive results. The source made the active and inactive calls.

Consider `CSc1nc(S(C)(=O)=O)nc2[nH]c(=O)[nH]c12`, for which the growth in [1] is 106%; in [2] it was 95.9%; in experiment [3], 119%; in experiment [4], 97.7%; in experiment [5], 118%; in [6], 117%. Besides, the growth in [7] was 116%; in experiment [8], 123%; in [9], 108%; in experiment [10] it was 96.3%; in experiment [11], 117%; in experiment [12] it was 115%. Besides, the growth in [13] is 115%; in experiment [14], 111%; in [15], 110%.
On to `COc1ccccc1-n1c(-c2csc(NC(C)=O)n2)n[nH]c1=S`, for which the growth was 100% in experiment [1]; 114% in experiment [2]; 79.6% in experiment [16]; 89.1% in experiment [3]; 114% in [4]; 93.8% in experiment [6]. In addition, the growth in [7] was 92.3%; in experiment [17], 82.8%; in experiment [9], 104%; in experiment [10], 119%; in experiment [11], 103%; in [12], 103%. For the same compound, the growth in [18] was 97.8%; in experiment [13], 117%; in experiment [14] it was 105%; in experiment [15], 96.2%.
`COc1ccc(-c2nn(-c3cccc(Cl)c3)cc2C=C(C#N)C#N)cc1`: the growth in experiment [1] was -39.4% (active); in experiment [2], 10.4%; in experiment [16] it was 11.9%; in experiment [3], -3.05% (active); in experiment [4] it was 9.38% (active); in experiment [6], -27.3% (active). Also, the growth was -45.9% (active) in experiment [7]; -61.6% (active) in [17]; 24.2% in experiment [9]; 29% in experiment [10]; 7.22% (active) in experiment [11]; -0.205% (active) in experiment [12]. Also, the growth is 12.2% in experiment [18], -23.6% (active) in [13], 24.5% in experiment [14] and 2.52% (active) in experiment [15].
Turning to `O=C1C=C(Nc2cccc(Br)c2)c2ccccc2C1=O`, the growth in [1] was 7.56% (active); in experiment [2], 53.6%; in experiment [3] it was 89.8%; in [4], 50.8%; in [19], 78.3%; in [5] it was 88.6%. For the same compound, the growth in experiment [6] was 81.4%; in experiment [7], 81%; in [17] it was 56.8%; in experiment [8], 63.1%; in [9] it was 69.5%; in experiment [10] it was 73.1%. The growth in [11] is 77.6%; in [12], 25.7%; in [13], 38.9%; in experiment [14], 38.5%; in [15], 71.1%.
As to `CCCCCC(=O)O[C@]1(C(C)=O)CCC2C3CCC4=CC(=O)CC[C@]4(C)C3CC[C@@]21C` (some centres undefined), the growth was 27.1% in experiment [20]; 21.5% in experiment [2]; 18.1% in [16]; 40.4% in [3]; 24% in [4]; 18.6% in experiment [19]. Moreover, the growth in experiment [5] is 19.4%; in experiment [6] it was 21%; in experiment [7] it was -23.1% (active); in [17], 2.49% (active); in experiment [8], -12.4% (active); in experiment [9] it was 24.4%. Also, the growth in [10] is 74%; in [11], 18.4%; in [12] it was 64.3%; in experiment [18] it was 33.4%; in experiment [13], 7.34% (active); in experiment [14], 54.9%. For the same compound, the growth in experiment [15] was 12.9%.
Consider `COc1ccc(Cc2cnc(N)nc2N)cc1OC`, for which the growth in experiment [20] is 115%; in experiment [2], 96.1%; in experiment [16], 78%; in [3], 110%; in [4], 96.5%; in experiment [19], 89.1%. Moreover, the growth in experiment [5] is 73.4%; in experiment [6] it was 102%; in experiment [7], 104%; in experiment [17] it was 98.9%; in experiment [8], 102%; in experiment [9] it was 96.2%. The growth was 100% in experiment [10]; 106% in experiment [11]; 96% in [12]; 112% in experiment [18]; 106% in [13]; 105% in experiment [14]. Besides, in experiment [15], the growth was 99.7%.
As to `C[N+]1(CCCCC[N+]2(C)CCCC2)CCCC1`, the growth is 80% in experiment [20]; 62.4% in [2]; 78.5% in experiment [16]; 108% in experiment [3]; 97.2% in [4]; 78.6% in experiment [19]. Moreover, the growth in experiment [5] is 108%; in experiment [7], 91%; in experiment [17], 97.4%; in experiment [8] it was 61.7%; in experiment [9], 78.1%; in experiment [10], 72.9%. The growth in experiment [11] was 97.4%; in experiment [12] it was 68.9%; in experiment [18], 105%; in experiment [13], 107%; in [14], 106%; in experiment [15] it was 75%.
With `CCCCCOC(=O)Nc1nc(=O)n(C2O[C@H](C)[C@@H](O)[C@H]2O)cc1F` (some centres undefined), the growth in experiment [20] was 99.2%; in [2] it was 99.5%; in experiment [3], 98.5%; in experiment [4], 99.6%; in experiment [19] it was 90.5%; in [5], 82.3%. Also, the growth was 96.7% in [6]; 103% in experiment [7]; 101% in [17]; 101% in experiment [8]; 92.3% in experiment [9]; 104% in experiment [10]. Moreover, the growth was 109% in [11]; 93.4% in experiment [12]; 107% in [18]; 106% in experiment [13]; 104% in [14]; 96.4% in experiment [15].
For the compound `C[C@]12CC[C@@H]3c4ccc(O)cc4CC[C@H]3[C@@H]1CC[C@@H]2NS(=O)(=O)c1ccc(C(F)(F)F)cc1`, the growth in experiment [2] is 42%; in [16] it was 13.6%; in experiment [4], 26.9%; in [19], 38.6%; in experiment [5] it was 61.3%; in experiment [7] it was 11.7%. In addition, the growth is 18.9% in [17]; 34.8% in experiment [8]; 57% in experiment [9]; 90.5% in experiment [10]; 49.1% in experiment [11]; 86.6% in experiment [12]. In addition, the growth in experiment [18] was 30.5%; in experiment [13] it was 35.4%; in [14], 72.7%; in experiment [15], 53%.
Turning to `C[C@@H](O)[C@H]1C(=O)N2C(C(=O)O)=C(SC3CN[C@H](C(=O)N(C)C)C3)[C@H](C)[C@H]12` (some centres undefined), the growth in [20] was 104%; in experiment [2], 99.5%; in experiment [3], 106%; in [4] it was 96.9%; in experiment [19], 95.2%; in [5], 88.8%. Also, the growth in [6] was -40.1% (active); in [7], 116%; in experiment [17], 123%; in experiment [8], 96.5%; in [9], 107%; in experiment [10], 100%. In addition, the growth is 114% in [11]; 115% in [12]; 101% in experiment [18]; 116% in experiment [13]; 102% in [14]; 101% in experiment [15].
Take `COc1ccc(C2CC(c3cccs3)=NN2c2ccc(S(N)(=O)=O)cc2)cc1` (centres undefined): the growth in experiment [2] was 91.3%; in [3], 108%; in experiment [4] it was 90.2%; in experiment [19] it was 88.9%; in [5] it was 78.5%; in experiment [6] it was 76.3%. For the same compound, the growth was 71.3% in [7]; 83% in experiment [17]; 61.2% in experiment [8]; 84.4% in experiment [9]; 95.4% in experiment [10]; 107% in [11]. The growth is 88.5% in [12], 92.5% in [13], 97.4% in experiment [14] and 77.4% in experiment [15].
For the compound `O=c1[nH]c(=O)n(C2C[C@H](O)[C@@H](CO)O2)cc1C(F)(F)F` (some centres undefined), the growth in [20] is 109%; in [2], 110%; in experiment [16] it was 89.7%; in experiment [3] it was 104%; in [4] it was 106%; in experiment [19], 96.3%. Besides, the growth in experiment [5] was 118%; in experiment [6], 95%; in experiment [7], 70.2%; in experiment [17] it was 91.9%; in experiment [8], 97.5%; in experiment [9], 103%. The growth in experiment [10] is 103%; in [11] it was 114%; in [12] it was 109%; in [18], 120%; in experiment [13], 117%; in experiment [14], 124%. For the same compound, in [15], the growth is 102%.
On to `CC(C)(C)c1ccc(S(=O)(=O)N[C@H]2CC[C@H]3[C@@H]4CCc5cc(O)c([N+](=O)[O-])cc5[C@H]4CC[C@]23C)cc1`, for which the growth in experiment [2] was 71.8%; in experiment [16], 35.2%; in experiment [3], 90.6%; in [4], 30%; in [19] it was 46.3%; in experiment [5], 75.8%. Besides, the growth in experiment [7] is 78.5%; in [17] it was 63.5%; in experiment [8], 67.3%; in experiment [9], 59.6%; in [10], 95.9%; in experiment [11], 10.3%. The growth in experiment [12] is 47.7%; in experiment [18] it was 78.1%; in experiment [13] it was 53.7%; in experiment [14], 61.6%; in [15] it was 69.1%.
Take `C[C@]12CCC3c4ccc(O)cc4C[C@@H](CCCCCCCCCS(=O)CCCC(F)(F)C(F)(F)F)C3C1CC[C@@H]2O` (some centres undefined): the growth in [20] was 64.8%; in experiment [2], 93.7%; in experiment [16], 62.7%; in [3], 93%; in [4], 74.3%; in experiment [19], 59.2%. In addition, the growth in experiment [5] is 84.6%; in [6], 73.6%; in experiment [7], 39.6%; in experiment [17], 44.6%; in experiment [8] it was 62.5%; in experiment [9], 77.7%. For the same compound, the growth is 84.5% in [10]; 66.2% in experiment [11]; 103% in experiment [12]; 92.3% in [18]; 88.4% in experiment [13]; 81.4% in experiment [14]. Further, the growth in [15] is 70.4%.
Consider `O=C(CCCCCCC(=O)Nc1ccccc1)NO`, for which the growth was 28.8% in [20]; 11.7% in [2]; -2.53% (active) in [16]; 6.84% (active) in [3]; 4.68% (active) in experiment [4]; -28.3% (active) in experiment [19]. Further, the growth in [7] is -5.35% (active); in experiment [17] it was 9.82% (active); in experiment [8] it was 12.8%; in experiment [9], 9.38% (active); in experiment [10], 1.38% (active); in experiment [11], 38.3%. For the same compound, the growth in experiment [12] was 1.71% (active); in experiment [18], 23.7%; in experiment [13] it was -1.79% (active); in [14], 22.2%; in [15], -18.2% (active).
With `CC(=O)[C@@]12O[C@](C)(c3ccccc3)O[C@@H]1CC1C3CCC4=CC(=O)CC[C@]4(C)C3CC[C@@]12C` (some centres undefined), the growth was 63.5% in experiment [20]; 84% in experiment [2]; 51.6% in experiment [16]; 88.2% in experiment [3]; 69.3% in experiment [4]; 47.5% in [19]. Also, the growth is 68.2% in [5]; 73.1% in [6]; 23.7% in experiment [7]; 32.1% in experiment [17]; 47.6% in [8]; 82.4% in [9]. Also, the growth is 88.5% in [10]; 44% in experiment [11]; 99.7% in experiment [12]; 70.7% in [18]; 54.3% in [13]; 86.2% in [14]. The growth in experiment [15] is 60.4%.
